# A number with no mark means an inactive call. Activity calls are given as the source filed them. No rule for the calls is given here.
# System: Aerobactin synthetase IucA (Klebsiella pneumoniae hvKP1)
# Assay: Biochemical IucA enzyme inhibition primary screen of the Spectrum library (AID 1346200);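 also: 100% = wells without compound and 0% = wells lacking enzyme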
# Settings: malachite green pyrophosphate, A620, at 8 µM, active compounds read low
row,Compound,activity remaining
1,NC(=O)NC(=O)Cc1ccccc1,93%
2,COc1cc(O)c(C(=O)/C=C/c2ccccc2)c(OC)c1,119%
3,O=C1C=C(O)c2ccccc2C1=O,123%
4,CCCCOc1ccc(CC(=O)NO)cc1,80.8%
5,O=C(/C=C/c1ccc(O)c(O)c1)O[C@@H]1C[C@](O)(C(=O)O)C[C@@H](O)[C@H]1O,103%
6,C/C1=C/CC(C)(C)/C=C/C/C(C)=C/CC1,122%
7,COc1ccc(-c2cc(C(F)F)nn2-c2ccc(S(N)(=O)=O)cc2)cc1F,123%
8,C=CCCCCCCCCC(=O)O,111%
9,CC(=O)Nc1cccc(O)c1,120%
10,NC(N)=O,91.3%
11,O=C(O)c1cc(=O)c(O)c2c(O)c(O)ccc2c1,90.4%
12,CC(=O)O[C@H]1C[C@@]2(C)[C@@H](C[C@@H](O)C3[C@]2(C)CC[C@H]2[C@H](C)[C@H](O)CC[C@]32C)/C1=C(/CCC=C(C)C)C(=O)O (some centres undefined),110%
13,O=C(O)[C@@H](S)[C@@H](S)C(=O)O,49.3% (active)
14,COc1c(N2CCNC(C)C2)c(F)cc2c(=O)c(C(=O)O)cn(C3CC3)c12 (centres undefined),123%
15,COC1(C)CCC2OC2(C)CCC2C1CC2(C)C (centres undefined),113%
16,O=C(N[C@@H](CO)[C@H](O)c1ccc([N+](=O)[O-])cc1)C(Cl)Cl,114%
17,OC/C=C/c1ccc(O)c(O)c1,81.7%
18,Nc1c2ccccc2nc2ccccc12 (tested in a mixture with another compound),112%
19,CC(C)NCC(O)COc1cccc2ccccc12 (centres undefined),105%
20,CC(=O)O[C@@H]1CC2C(C)(C)C=CC(=O)[C@]2(C)C2CC[C@@]3(C)[C@H](c4ccoc4)OC(=O)C4OC43[C@@]21C (some centres undefined),119%

row,Compound,activity remaining
1,Nc1nccs1,89.3%
2,C=CCCCCCCCCCCCc1ccco1,99.3%
3,O=c1oc2c(O)c(O)cc3c(=O)oc4c(O)c(O)cc1c4c23,91.8%
4,CCCCCCCCNC(C)C(O)c1ccc(SC(C)C)cc1 (centres undefined),114%
5,C=C(C)C1Cc2c(ccc(C(=O)O)c2O)O1 (centres undefined),120%
6,Cn1nnnc1SCC1=C(C(=O)O)N2C(=O)C(NC(=O)C(OC=O)c3ccccc3)C2SC1 (centres undefined),118%
7,C[C@]12C=CC(=O)C=C1CCC1C2C(=O)C[C@@]2(C)C1CC[C@]2(O)C(=O)CO (some centres undefined),101%
8,C[N+]1(C)CCCC(OC(=O)C(O)(c2ccccc2)c2ccccc2)C1 (centres undefined),111%
9,CCOC(=O)C1=C(O)C(=O)N(Cc2ccccc2)C1,96.2%
10,COc1ccc(-c2coc3cc(O)cc(O)c3c2=O)cc1,98.7%
11,C[C@@H]1O[C@@H](OC[C@H]2OC(Oc3c(-c4ccc(OCCO)c(OCCO)c4)oc4cc(OCCO)cc(O)c4c3=O)[C@H](O)[C@@H](O)[C@@H]2O)[C@H](O)[C@H](O)[C@H]1O (some centres undefined),121%
12,CN(C(=O)CN(CCO)CC(=O)N(C)C(C)(C)Cc1ccccc1)C(C)(C)Cc1ccccc1,101%
13,COC(=O)[C@]1(C)CC[C@]2(C)CC[C@]3(C)C4=CCc5c(cc(O)c(O)c5C)[C@]4(C)CC[C@@]3(C)C2C1 (some centres undefined),106%
14,CC(C)c1ccc2c(c1)CCC1C(C)(C(N)=O)CCCC21C (centres undefined),103%
15,CCN(CC)CCOc1ccc(/C(=C(\Cl)c2ccccc2)c2ccccc2)cc1,111%
16,C#C[C@]1(OC(C)=O)CCC2C3CCC4=CC(=O)CC[C@@H]4C3CC[C@@]21C (some centres undefined),93%
17,CN(C)/N=N/c1nc[nH]c1C(N)=O,107%
18,CN(CCOc1ccc(CC2SC(=O)NC2=O)cc1)c1ccccn1 (centres undefined),113%
19,C=C1CC[C@H](O)C/C1=C/C=C1\CCCC2(C)C1CCC2C(C)CCCC(C)C (some centres undefined),113%

# — PubChem BioAssay
